The panel holds about 83,000 compounds, 20% with a hit somewhere; the sample as a whole holds those more often.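 Growth was measured after 48 h exposure to one concentration of compound in 96-well plates. Values under 10 count as active.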 Values without a mark were called inactive. Calls of active or inactive are those of the source.

The first test deals with UO-31 renal. Nature of the test: NCI-60 one-dose screen, 48 h (100 = growth as untreated, 0 = no growth, -100 = all killed). The conditions noted are these: 10 µM unless noted.
Turning to `O=C(Nc1ccc(F)cc1)Nc1ccc(CCO)cc1`, the growth is 94.1%.

For the compound `C[C@@H]1CC[C@@H]2[C@@H]1[C@H](OC(=O)/C=C/c1ccccc1)[C@]1(C3CCCCC3)C[C@@H](OC(=O)CO)[C@@]2(C)O1`, the growth is -51.7% (active).

As for `O=C1Nc2ccccc2/C1=C/C(=N/c1nnc(-c2ccccc2)s1)c1ccccc1`, the growth was -87.2% (active).

As to `CCCCCCCCOC(=O)CC[C@@H](C)[C@H]1CC[C@H]2[C@@H]3[C@H](OC(=O)CCN)C[C@@H]4C[C@H](OC(=O)CCN)CC[C@]4(C)[C@H]3C[C@H](OC(=O)CCN)[C@]12C`, the growth was 105%.

A further test has as its system TK-10 renal. The description is as above. The following applies: 10 µM unless noted.
For `Nc1cc2nc3ccccc3sc-2cc1=O`, the growth was 137%.

For `Cc1noc(C)c1-c1cc(O)cc(C(O)c2ccccc2)c1` (stereo not given), the growth was 12.6%.

In the case of `CCCCCC(=O)N(CCCC)CCCC`, the growth was 109%.

`COc1ccc(/C=N\NC(=O)c2ccncc2)cc1O`: the growth is 102%.

Regarding `O=C(Cn1cc(CN2C(=O)c3ccccc3S2(=O)=O)nn1)Nc1ccc([N+](=O)[O-])cc1Cl`, the growth was 112%.

Consider `Oc1ccc(Nc2nccc(-c3ccc4ccccc4c3)n2)cc1`, for which the growth is 49.4%.

For the compound `O=C1C=CC(=O)c2c1nc1n2CCCC1`, the growth was 109%.

Consider `Cc1cc(Nc2nc(N3CCOCC3)nc3ccccc23)n[nH]1`, for which the growth was 47.2%.

As to `Cc1ccc(C2CC3c4ccccc4C2C2CCCCN32)cc1` (stereo not given), the growth is 97.1%.

In the case of `Cc1csc2ccc(Cl)cc12`, the growth was 99.4%.

As to `O=S(=O)(Nc1ccc(F)c(Cl)c1)c1ccc(-c2cnc(C3CC3)o2)cc1`, the growth is 44%.

Values taken from PubChem BioAssay (NCI).
